As a reminder, the viability is a read-out of living cells in per cent, often relative to untreated cells. As usually defined, the inhibition is the relative decrease from the control value, in per cent.

The structures appear in SMILES notation. Several values for one entry are separate records, joined by “and”; a condition that tells them apart may be missing. Identical values can stand only once. Inconclusive results are not listed. Activity calls are given as the source filed them. Unless noted, the rule behind the calls is not given here.

This is an account of results in PubChem BioAssay.

Assay [1] can be described thus: compounds altering viability of human ES cells (AID 493140).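 Note: cells exposed to compounds for four days before counting.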 Conditions: human embryonic stem cell survival screen; stronger effect = higher value.
Assay [2] can be described thus: viability loss with induced miR-34 in A549 – imaging, A549 dox-inducible miR-34, nuclei and caspase counts, primary screen (AID 1347080;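 active = compounds whose cell count with miR-34 switched on is under 0.7 times the count with it off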). Conditions: A549 miR-34 inducible, Hoechst nuclei count, 48 h.
Assay [3] in a line: chitosan synthesis blockers in C. neoformans – flow cytometry, Cibacron Brilliant Red staining (AID 1347148).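 Note: compound exposure lasted three days at 37 degrees C.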 As to conditions: Cryptococcus neoformans chitosan, stronger effect = lower value; at 10 µM unless noted. For orientation: In flow cytometry, cells or beads pass a laser one at a time.
A short description of assay [4]: compounds altering HSF1 focus formation in cells – imaging, Selleck Cancer Library (AID 1347162; in the data active = plate-normalised HSF1 focus index below about 0.46). Conditions: human cells, HSF1 nuclear foci imaging, at 10 µM; SSMD: measured here: HSF1 foci SSMD mean; cell count: measured here: cell number; plate-normalised HSF1 focus index: stronger effect = lower value.
Assay [5] can be described thus: blockers of cellular phospholipid synthesis – cell-based, LOPAC library, screen 4, primary screen (AID 1347384). As to conditions: animal cells, phospholipid biosynthesis inhibition screen; at 10 µM.
A short description of assay [6]: MELAS cybrid and Rieske KO viability enhancers – cell-based, MELAS cybrids, Rieske KO mouse fibroblasts, CellTiter-Glo, primary screen (AID 1508586;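 active = mean z-score across replicates of 1.96 or higher in either the MELAS or the Rieske mutant cell line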;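 note: z relative to plate mean and SD of compound and empty wells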). Conditions: low glucose.
A short description of assay [7]: galactose survival enhancers in mitochondrial complex I cybrids – cell-based, galactose medium, ATP luminescence, primary screen (AID 1645843;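 active = z-score of at least 1.8 in each of two replicates, scored against plate mean and spread of sample wells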;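 note: positive z means more ATP and so rescue of galactose-driven cybrid death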). Conditions: complex I mutant cybrid cells, 72 h, stronger effect = higher value.
Assay [8] can be described thus: compounds altering circadian rhythm period length – cell-based, LOPAC library, luminescence reporter (AID 2774).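 Note: values are relative to mean of DMSO wells on each plate.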 As to conditions: circadian reporter cells, at 7 µM, actives lie on both sides.
The nature of assay [9]: P. berghei load reduction in hepatocytes – cell-based, HepG2, luciferase luminescence, HepG2 viability, primary screen (AID 624349; in the data active = parasite load remaining mostly below about 12%, no sharp cut-off; inactive = mostly above about 10%;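 note: 100% = mean of DMSO negative control wells on the same plate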). Conditions: P. berghei liver stage in HepG2, luciferase luminescence, concentration not given here; parasite load remaining: stronger effect = lower value; viability: measured here: HepG2 viability without parasites.
Assay [10] deals with Hepatitis C virus NS3 helicase. Kind of assay: blockers of NS3h binding to ssDNA – biochemical, fluorescence polarization, LOPAC1280 library, primary screen (AID 687035; in the data active = inhibition above about 37%). Conditions: Purified HCV NS3 helicase, Cy5-dT15 ssDNA binding fluorescence polarization; stronger effect = higher value; concentration not given here. Background: Polarisation of emitted light reports the rotation of a fluorescent probe.

A short description of assay [11]: compounds altering Cy5-DNA-NS3h complex signal – biochemical, LOPAC1280, artefact control for HCV NS3 helicase inhibitor project (AID 687037). Conditions: Cy5-DNA-NS3h complex fluorescence interference counterscreen.
The target of assay [12] is ATP-dependent translocase ABCB1 (Homo sapiens) (UniProt P08183). Kind of assay: P-glycoprotein substrate transport blockade – cell-based (AID 377; in the data active = fluorescence slope change above about 50%). Conditions: MDR1-expressing cells, fluorescent substrate accumulation slope; stronger effect = higher value; concentration not given here.
Sequence of ATP-dependent translocase ABCB1 (Homo sapiens) (P08183 whole entry, looked up): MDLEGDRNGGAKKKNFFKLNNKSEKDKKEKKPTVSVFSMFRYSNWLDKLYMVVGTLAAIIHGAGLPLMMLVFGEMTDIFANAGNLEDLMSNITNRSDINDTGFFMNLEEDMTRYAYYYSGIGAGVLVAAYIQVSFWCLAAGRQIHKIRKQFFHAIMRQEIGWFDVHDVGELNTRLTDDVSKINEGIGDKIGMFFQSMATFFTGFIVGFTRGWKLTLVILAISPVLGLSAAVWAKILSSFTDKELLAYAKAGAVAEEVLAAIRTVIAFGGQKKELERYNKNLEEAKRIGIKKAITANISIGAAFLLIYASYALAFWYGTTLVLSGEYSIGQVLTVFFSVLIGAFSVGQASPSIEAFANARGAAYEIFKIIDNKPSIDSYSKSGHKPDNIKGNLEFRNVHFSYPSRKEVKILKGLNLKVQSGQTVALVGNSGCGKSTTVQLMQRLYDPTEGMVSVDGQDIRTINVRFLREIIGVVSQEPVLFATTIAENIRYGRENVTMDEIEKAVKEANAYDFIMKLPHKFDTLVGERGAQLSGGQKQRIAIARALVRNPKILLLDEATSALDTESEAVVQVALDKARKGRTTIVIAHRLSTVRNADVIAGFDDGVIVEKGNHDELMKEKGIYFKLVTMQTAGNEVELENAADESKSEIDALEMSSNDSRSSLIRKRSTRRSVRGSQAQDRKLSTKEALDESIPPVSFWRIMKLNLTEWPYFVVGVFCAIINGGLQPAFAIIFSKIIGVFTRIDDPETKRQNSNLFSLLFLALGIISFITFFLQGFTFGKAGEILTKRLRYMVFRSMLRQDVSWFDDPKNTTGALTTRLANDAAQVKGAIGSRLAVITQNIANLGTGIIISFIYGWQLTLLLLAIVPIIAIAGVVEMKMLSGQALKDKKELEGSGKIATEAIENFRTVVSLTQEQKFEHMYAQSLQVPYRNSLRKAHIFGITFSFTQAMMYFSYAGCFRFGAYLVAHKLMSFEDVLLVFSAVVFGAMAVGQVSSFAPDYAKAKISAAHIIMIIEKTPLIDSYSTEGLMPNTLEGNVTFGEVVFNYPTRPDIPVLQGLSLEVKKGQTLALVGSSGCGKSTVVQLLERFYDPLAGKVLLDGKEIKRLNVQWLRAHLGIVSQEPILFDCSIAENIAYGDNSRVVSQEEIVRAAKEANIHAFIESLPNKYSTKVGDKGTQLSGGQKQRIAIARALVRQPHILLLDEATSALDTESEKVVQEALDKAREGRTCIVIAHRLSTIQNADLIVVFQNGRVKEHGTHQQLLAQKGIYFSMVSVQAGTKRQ
Where [13] appears, read: stronger effect = lower value, cell number ratio, induced over uninduced.
Setting [14] is: measured here: relative caspase fold change +Dox/-Dox.
Setting [15] is: measured here: total cells with miR-34 induction, stronger effect = lower value.
[16] abbreviates: measured here: total cells without miR-34 induction.
Setting [17] is: MELAS cybrid survival, CellTiter-Glo 48 h, stronger effect = higher value.
The mark [18] stands for this setting: Rieske KO mouse fibroblast survival, CellTiter-Glo 72 h.

For the compound `C#CCCCCCCCCCCCCCCCC(=O)O`, in [1], the survival is 96.8 (inactive). Further, the fold change is 0.987 (inactive) and 1.06 (inactive) in assay [2] (setting [13]); 1.49 and 0.91 in assay [2] (setting [14]). The cell count was 5840 and 5920 in assay [2] (setting [15]); 5920 and 5580 in assay [2] (setting [16]). Moreover, in assay [3], the fold fluorescence is 5.76 (inactive).

Turning to `CCCCC[C@H](O)/C=C/C1=C(C/C=C\CCCC(=O)O)C(=O)CC1`, the survival in [1] is 130 (inactive). Moreover, the fold change in [2] (setting [13]) was 0.969 (inactive) and 0.886 (inactive); in assay [2] (setting [14]) it was 1.57 and 1.52. Further, the cell count in assay [2] (setting [15]) is 6100 and 5600; in [2] (setting [16]), 6300 and 6320. Also, the fold fluorescence in [3] is 3.98 (inactive).

On to `CCc1cncnc1N1CCN(Cc2nc3ccc(C(F)(F)F)cc3[nH]2)CC1`, for which the fold change in assay [2] (setting [13]) is 0.998 (inactive) and 0.92 (inactive); in [2] (setting [14]) it was 1.49 and 0.523. Besides, the cell count in assay [2] (setting [15]) is 6670 and 5920; in assay [2] (setting [16]), 6690 and 6430; in [4] it was 7470. The SSMD in assay [4] was 2.94. The plate-normalised HSF1 focus index in assay [4] was 1.18 (inactive). The compound was called inactive in [5]. For the same compound, the values for the z-score in [6] (setting [17]), in assay [6] (setting [18]) and in assay [7] were 0.232 (inactive), 0.0669 and -1.37 (inactive), respectively.

As to `CCCCC[C@H](O)/C=C/[C@H]1C=CC(=O)[C@@H]1CCCCCCC(=O)O`, the survival in assay [1] is 103 (inactive). Also, the fold change in [2] (setting [13]) was 0.912 (inactive) and 0.844 (inactive); in assay [2] (setting [14]), 1.4 and 1.79. In addition, the cell count in assay [2] (setting [15]) was 5980 and 4550; in [2] (setting [16]) it was 6560 and 5390. Besides, the fold fluorescence in assay [3] is 4.35 (inactive).

Regarding `COC(=O)C1=C(C)NC(C)=C(C(=O)OC2CCCN(Cc3ccccc3)C2)C1c1cccc([N+](=O)[O-])c1` (stereo unspecified), the fold change in assay [2] (setting [13]) was 1.82 (inactive) and 1.04 (inactive); in assay [2] (setting [14]), 0.615 and 0.533. Further, the cell count in [2] (setting [15]) was 3920 and 6890; in assay [2] (setting [16]), 2160 and 6660. Also, the compound was called inactive in assay [5]. For the same compound, the results for the z-score in [6] (setting [17]), in assay [6] (setting [18]) and in assay [7] were -0.438 (inactive), -0.0848 and -1.88 (inactive), respectively.

Consider `O=C(O)CNC(=O)C(CS)Cc1ccccc1` (stereo unspecified), for which the period change in assay [8] was -0.18 h (inactive). Besides, the survival in [1] was 4.92 (inactive). The parasite load remaining in assay [9] was 144% (inactive) and 78.5% (inactive). The viability in assay [9] is 103% and 75.5%. The inhibition in assay [10] was 0% (inactive). Besides, the fluorescence ratio (interference) in assay [11] was 1 (inactive). Moreover, the fold change in [2] (setting [13]) was 0.968 (inactive) and 0.835 (inactive) and 1 (inactive); in assay [2] (setting [14]), 1.08 and 1.52 and 1.29. Moreover, the cell count in assay [2] (setting [15]) was 9910 and 8670 and 5950; in assay [2] (setting [16]), 10200 and 10400 and 5920. Besides, the outcome in [5] was inactive. Moreover, the z-score in assay [6] (setting [17]) is -0.922 (inactive); in assay [6] (setting [18]) it was 0.154; in [7], 0.48 (inactive).

For the compound `COc1ccc(-c2ccc(N)[n+](CCCC(=O)O)n2)cc1`, the fluorescence slope change in [12] is 101% (active). Moreover, the period change in assay [8] is 0.235 h (inactive). In addition, in [1], the survival was 6.75 (inactive). Besides, the parasite load remaining in [9] is 113% (inactive) and 70.4% (inactive). The viability in [9] was 102% and 78.3%. The inhibition in [10] was -3% (inactive). In addition, in assay [11], the fluorescence ratio (interference) is 0.9 (inactive). Further, the fold change in [2] (setting [13]) was 0.962 (inactive) and 0.851 (inactive); in [2] (setting [14]), 1.4 and 1.26. The cell count in assay [2] (setting [15]) is 9690 and 9480; in assay [2] (setting [16]), 10100 and 11100. Moreover, the compound was classed as inactive in assay [5]. Further, the z-score is 0.473 (inactive) in assay [6] (setting [17]), 0.0476 in assay [6] (setting [18]) and 0.685 (inactive) in assay [7].
